Hits are enriched below; roughly 0.3% of the tested compounds scored in any of these assays.
NPYLR7 agonist = agonists of mosquito NPYLR7 receptor, primary screen, cell-based, Aedes aegypti, calcium fluorescence, mosquito biting behavior; HEK293T NPYLR7/Galpha15, GCaMP6s calcium fluorescence; activation, % at 10 µM; 0.15% of 270,000 active; Aedes aegypti neuropeptide Y-like receptor 7 (NPYLR7); in the data active = activation above about 40%;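 note: 0% = vehicle and 100% = reference agonist at the receptor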
mcGAS lum = cyclic GMP-AMP synthase inhibitors, mouse, primary biochemical chemiluminescence | Q8C6L5 | recombinant cGAS, Kinase-Glo ATP depletion luminescence | inhibition, % at 12.5 µM | 0.15% of 160,000 active | AID 1259399, 2018;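 note: 0% = negative control wells and 100% = reference inhibitor with no enzyme activity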
hcGAS lum = Primary biochemical luminescence assay for human cyclic GMP-AMP synthase inhibitors. Q8N884. inhibition, % at 12.5 µM. recombinant h-cGAS, ATP depletion, Kinase-Glo luminescence. 0.081% of 290,000 active;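 note: 0% = vehicle reaction and 100% = reaction without DNA for no activity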
Numbers without * were called inactive; x = not tested or not shown. Cut-off read from the data, not from the text of the source, unless noted: active = inhibition above about 40%; inactive = the rest.

SMILES | NPYLR7 agonist | mcGAS lum | hcGAS lum
CC1=NCCc2c1[nH]c1cc(O)ccc21 | 65* | -1 | -2
Cc1ccc(NC(=O)CN2CN(c3ccccc3)C3(CCNCC3)C2=O)cc1C | -5 | -6 | -7
Cc1cccc(N2C(=O)NC(=O)/C(=C/c3cn(C)c4ccccc34)C2=O)c1 | 53* | 1 | 0
COc1ccccc1C(=O)C1CCCN(Cc2nc(C(C)C)cs2)C1 (stereo not drawn) | 2 | -2 | 2
CC[C@@]1(O)C[C@H](O[C@H]2C[C@H](N(C)C)[C@H](O)[C@H](C)O2)c2c(cc3c(c2O)C(=O)c2c(O)ccc(O)c2C3=O)[C@H]1C(=O)OC | 9 | x | 44*
O=C(Cc1ccc(F)cc1)N1CCN(C(c2ccccc2)c2ccc(Cl)cc2)CC1 (stereo not drawn) | -10 | 1 | -3
CCOC(=O)C1C(=N)Oc2cc(C)n(C)c(=O)c2C12C(=O)N(Cc1cccc(C)c1)c1ccccc12 (stereo not drawn) | -4 | -7 | -7
CNC(=O)Oc1c(Br)cc2sc(=O)oc2c1Br | 5 | 98* | -4
COc1ccc(Br)c(C(=O)Nc2ccc3[nH]cc(CCN4CCOCC4)c3c2)c1 | 24 | -6 | 0
O=C(Nc1ncc([N+](=O)[O-])s1)c1cccn(Cc2ccccc2)c1=O | 17 | x | -1
Cc1ccc(S(=O)(=O)N2CCN(CCOC(c3ccc(F)cc3)c3ccc(F)cc3)CC2)cc1Cl | 3 | -7 | -5
O=P(C=C(Cl)c1ccccc1)(C=C(Cl)c1ccccc1)NCc1ccccc1 | 5 | x | -5
CC(C)(C)c1nn(-c2cccc(Cl)c2)c2c1C(c1ccsc1)SCC(=O)N2CC(=O)O (stereo not drawn) | 2 | -6 | -4
CC[C@@]1(O)C[C@H](O[C@H]2C[C@H](N(C)C)[C@H](O)[C@H](C)O2)c2c(cc3c(c2O)C(=O)c2c(O)cccc2C3=O)[C@H]1C(=O)OC | 34 | x | 72*
Cc1ccccc1N1C(=O)/C(=C/c2ccco2)C(=O)NC1=S | -2 | 86* | 41*
CN(Cc1ccccc1)C(=O)c1ccc(Cn2nc(C(=O)N3CCN(CCO)CC3)c3ccccc32)cc1 | 11 | -4 | -5
N#CC1C(=N)Oc2c(c(=O)oc3ccccc23)C1c1cccc(F)c1 (stereo not drawn) | -2 | 4 | 4
O=C(Cc1c(F)cccc1F)N1CCN(Cc2cccc(-c3noc(-c4ccco4)n3)c2)CC1 | 17 | -3 | -5
O=C1NC(=O)N(Cc2ccccc2)C(=O)C1=Cc1ccco1 | -6 | x | -5
N#Cc1c(O)c(Cl)c(Cl)c(C#N)c1Cl | 4 | 55* | 30
O=C1OC2(c3cc(Br)c(O)cc3Oc3c2cc(Br)c(O)[c]3[Hg])c2ccccc21 (stereo not drawn) | 98* | 30 | 0
O=C1NC(=O)N(Cc2ccccc2)C(=O)/C1=C\c1ccco1 | -5 | 44* | 35
O=C(O)c1ccccc1-c1c2cc(Br)c(=O)cc-2oc2[c]([Hg])c(O)c(Br)cc12 | 60* | x | 34
CC(C)(C)P(=S)(c1ccncc1)N1CCCC1 (stereo not drawn) | 0 | -2 | -2
CC(C)(C)n1nc(-c2ccccc2)c2c1N(CC(=O)O)C(=O)CSC2c1ccccc1Cl (stereo not drawn) | 0 | -5 | -1
SMILES | NPYLR7 agonist | mcGAS lum | hcGAS lum
COc1ccc2c3c([nH]c2c1)C(C)=NCC3 | 0 | -3 | -6
O=[N+]([O-])c1cc([N+](=O)[O-])cc(C(F)(F)F)c1 | 9 | x | -6
CC(=O)NCC1=CCCN(CCc2c[nH]c3ccccc23)C1 | x | x | -5
Cc1cc(C)cc(N2C(=O)NC(=O)/C(=C\c3ccco3)C2=O)c1 | -8 | 7 | 5
Cc1nc(CC(=O)N(C)C2CCCN(CCCc3ccccc3)C2)cs1 (stereo not drawn) | 17 | x | -11
COC(=O)[C@]12CCC(C)(C)C[C@H]1[C@H]1C(=O)C=C3[C@@]4(C)C=C(C#N)C(=O)C(C)(C)[C@@H]4CC[C@@]3(C)[C@]1(C)CC2 | 1 | 52* | 38
Cc1nc(CN2C[C@]3(C)C[C@H]2CC(C)(C)C3)cc(=O)[nH]1 | x | 1 | 3
CN(C)P(=O)(OCC(F)(F)F)N(C)C | -9 | x | -5

Source: PubChem BioAssay (Fisher Drug Discovery Resource Center)
